The text below walks through data of PubChem BioAssay.

Active and inactive are the calls of the source.

Assay [1] can be described thus: A549 cell viability effects, profiling panel, calcein-AM fluorescence, 48 h, basal (AID 1162). The following applies: higher = more signal.
The nature of assay [2]: adipocyte viability effects, profiling panel, cell-based, 3T3-L1 adipocytes, calcein-AM fluorescence, 48 h, basal (AID 1163). Particulars: 3T3-L1 adipocytes viability, higher = more signal.
Assay [3] in a line: HepG2 cell viability effects, profiling panel, calcein-AM fluorescence, 48 h, basal (AID 1164). The following applies: higher = more signal.
Assay [4] is described as follows: MM1S cell viability effects, profiling panel, calcein-AM fluorescence, 48 h, basal (AID 1165).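 Note: viability of MM1S multiple myeloma cells under basal unstimulated conditions.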 Particulars: higher = more signal.
A short description of assay [5]: basal RPMI8226 viability, no added stimulus, profiling panel, cell-based, calcein-AM fluorescence, 48 h, PK04 Diversity Set (AID 1166).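 Note: cells grown under basal conditions without added stimulus.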 Particulars: RPMI8226 myeloma viability, higher = more signal.
The nature of assay [6]: basal HepG2 mitochondrial membrane potential changes, profiling panel, cell-based, JC-1 fluorescence, 24 h, 100 nL compound (AID 1167). The following applies: higher = more signal.
The nature of assay [7]: basal 3T3-L1 adipocyte mitochondrial potential changes, profiling panel, cell-based, JC-1 fluorescence, 3T3-L1 adipocytes, 24 h, 100 nL compound (AID 1168). Particulars: JC-1 mitochondrial fluorescence, higher = more signal, called active from +8 up or from −8 down.
The nature of assay [8]: basal RPMI8226 mitochondrial membrane potential changes, profiling panel, cell-based, JC-1 fluorescence, 24 h, 100 nL compound (AID 1169). Particulars: RPMI8226 myeloma, JC-1 mitochondrial potential fluorescence, higher = more signal.
Assay [9] can be described thus: basal MM1S mitochondrial membrane potential changes, profiling panel, cell-based, JC-1 fluorescence, 24 h, 100 nL compound (AID 1170). The following applies: higher = more signal.
The nature of assay [10]: A549 lung cancer cell viability effects, profiling panel, resazurin fluorescence, 24 h, PK04 Diversity Set (AID 1171). The following applies: higher = more signal, called active from +8 up or from −8 down.
Note: test concentration not given here.

Take `CCCC[C@@H](O)C1=C(COc2ccccc2)C[C@H]2C(=O)N(Cc3ccccc3)C(=O)[C@H]2[C@H]1CO`: the z-score is 0.553 in assay [1]; -0.0277 in assay [2]; 0.913 in assay [3]; -0.189 in assay [4]; 0.0172 in assay [5]; 1.17 in assay [6]. The z-score in [7] was 0.0746 (inactive); in assay [8], -1.06; in assay [9], -0.172; in [10], -0.0959 (inactive).
On to `COCCOC(=O)N1C(=O)[C@@]2(c3cc(C#CC4(O)CCCCCC4)ccc31)[C@H](C(=O)Nc1nc3ccccc3s1)[C@H]1C(=O)O[C@H](c3ccccc3)[C@H](c3ccccc3)N1[C@@H]2c1ccc(O)cc1`, for which the z-score in assay [1] is 0.638; in [2] it was -0.457; in assay [3] it was 0.74; in [4], -0.227; in assay [5] it was -2.46; in [6] it was -3.17. The z-score was -0.421 (inactive) in [7], -0.897 in assay [8], -0.897 in assay [9] and -0.436 (inactive) in assay [10].
For the compound `CC[C@@H]1C=C(C(=O)O)[C@H](c2ccc(C#N)cc2)N1S(=O)(=O)c1ccc(C)cc1`, the z-score in assay [1] is -0.484; in assay [2], -0.364; in [3], -1; in assay [4] it was 0.492; in [5], -0.95; in assay [6], -0.968. Besides, the z-score in assay [7] was -0.552 (inactive); in [8], 0.875; in assay [9] it was -1.06; in assay [10], -0.858 (inactive).
For the compound `C=CC[C@@]1(C(=O)NCCCOC)N=C(c2ccc(OCCCO)cc2)O[C@@H]1c1ccccc1`, the z-score in [1] was 0.689; in [2] it was 0.457; in assay [3] it was 0.83; in [4], 0.611; in assay [5], 0.751; in assay [6] it was -0.166. In addition, the z-score in assay [7] was 1.21 (inactive); in [8], -0.323; in [9] it was 0.193; in [10], -0.706 (inactive).
As for `CCCC[C@@H](O)C1=C(COC)C[C@H]2C(=O)N(Cc3ccccc3)C(=O)[C@H]2[C@H]1CO`, the z-score was 0.449 in assay [1]; -1 in assay [2]; 1.35 in [3]; 0.887 in assay [4]; 0.105 in assay [5]; -0.0934 in [6]. Moreover, the z-score in assay [7] was 0.0385 (inactive); in assay [8] it was -0.851; in assay [9], -1.35; in [10] it was 0.0943 (inactive).
Turning to `[N-]=[N+]=Nc1ccccc1C[C@]1(C(=O)O)COC(c2ccc(OCCCO)cc2)=N1`, the z-score is -0.118 in assay [1]; 0.909 in assay [2]; 0.215 in [3]; -0.0932 in assay [4]; -0.747 in assay [5]; -0.253 in [6]. In addition, the z-score in assay [7] was -1.19 (inactive); in [8], -0.329; in [9], 0.529; in assay [10], -0.98 (inactive).
`C=CCN1C(=O)[C@]2(CCS(=O)(=O)c3ccccc3)N=C(c3ccc(OCCCO)cc3)O[C@@H]2c2ccccc21`: the z-score is 0.776 in [1]; 0.142 in assay [2]; 0.504 in [3]; -0.0236 in assay [4]; 0.716 in assay [5]; 0.452 in assay [6]. Also, the z-score in assay [7] was 1.42 (inactive); in assay [8], -0.156; in assay [9] it was 0.615; in assay [10], -2.52 (inactive).
Consider `C=CC[C@H](OC(=O)Nc1ccc(SC)cc1)c1ccc(O)c2ccccc12`, for which the z-score is -2.22 in assay [1]; -0.162 in [2]; -3.05 in assay [3]; -2.74 in assay [4]; -4.21 in assay [5]; -3.26 in assay [6]. Besides, the z-score in [7] was 0.41 (inactive); in [8] it was -1.02; in [9] it was -2.09; in assay [10] it was -1.24 (inactive).
Regarding `C=CCC(OC(C)=O)[C@@H]1[C@@H](N(Cc2cccc3ccccc23)C(=O)Cc2ccc(F)cc2)c2cc(OCCCO)ccc2N1C(=O)c1ccc2ccccc2c1` (stereo not given in full), the z-score in [1] was 0.937; in assay [2] it was 1; in assay [3], 0.975; in assay [4], -0.222; in [5] it was -0.754; in [6], 2.9. Also, the z-score in assay [7] was -0.249 (inactive); in [8], -0.774; in assay [9] it was -0.45; in [10], 1.25 (inactive).
For the compound `COCCCNC(=O)[C@@]1(Sc2ccc(C)cc2)CC(=O)N(C2Cc3ccccc3C2)[C@@H]1c1ccc(CO)cc1`, the z-score in [1] was 0.771; in [2], 0.544; in [3], -0.603; in assay [4], 0.762; in assay [5] it was -0.204; in assay [6], 0.17. For the same compound, the z-score in assay [7] was -0.137 (inactive); in [8], 0.445; in assay [9] it was -1.59; in [10] it was 0.491 (inactive).
As for `CCOC(=O)C[C@H]1[C@H](OC(=O)c2ccccc2-c2ccccc2)[C@@H](NC(=O)c2ccc3ccccc3c2)c2cc(OCCCO)ccc2N1C(=O)c1ccccc1`, the z-score is 0.065 in assay [1]; 0.257 in assay [2]; -0.336 in assay [3]; -0.306 in [4]; -0.604 in assay [5]; 0.579 in assay [6]. Also, the z-score in [7] was 0.633 (inactive); in assay [8], -0.25; in assay [9] it was 0.171; in assay [10], -0.385 (inactive).
